UGM FP inh = Mtb UDP-galactopyranose mutase inhibition. P9WIQ1. purified UGM, fluorescence polarization probe displacement. inhibition, % at 10 µM. 320,000 tested, 0.06% active; in the data active = inhibition above about 10%, passing the limit was not always enough; inconclusive = no clear call, values can overlap the other calls
Rv3671c inh = Rv3671c (M. tuberculosis) protease inhibition | P9WHR9 | inhibition, % at 5.96 µM | 320,000 tested, 0.048% active | AID 2606; in the data active = inhibition above about 38%;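 note: extracellular domain of Rv3671c used as enzyme; 0% = enzyme with DMSO and 100% = no enzyme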
GDH-TPI counter-1 = GDH-TPI coupled enzyme inhibition counter-screen; 360,000 tested, 1.2% active; AID 588335; inhibition, % at 4.8 µM; GDH-TPI coupled enzyme counterscreen, NADH absorbance; in the data active = inhibition above about 30%;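 note: 0% = DMSO wells and 100% = wells lacking the enzyme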
Mtb bLac sens = beta-lactam sensitization of Mtb H37Rv. M. tuberculosis H37Rv growth with meropenem, percent inhibition. 330,000 tested, 0.27% active. inhibition, % at 25 µM; call rule not given here;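 note: growth measured after seven days incubation then overnight dye step; 0% = bacteria only wells and 100% = bacteria with antibiotic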
RecA intein inh = Mtb RecA intein splicing inhibition; P9WHJ3; cell-free RecA intein splicing, fluorescence; inhibition, % (concentration not given with the values); 290,000 tested, 0.75% active; AID 2221; in the data active = inhibition above about 30%; inconclusive = no clear call, values can overlap the other calls;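 note: 0% = vehicle wells and 100% = reference inhibitor control wells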
Target sequence (P9WHJ3 whole entry, looked up): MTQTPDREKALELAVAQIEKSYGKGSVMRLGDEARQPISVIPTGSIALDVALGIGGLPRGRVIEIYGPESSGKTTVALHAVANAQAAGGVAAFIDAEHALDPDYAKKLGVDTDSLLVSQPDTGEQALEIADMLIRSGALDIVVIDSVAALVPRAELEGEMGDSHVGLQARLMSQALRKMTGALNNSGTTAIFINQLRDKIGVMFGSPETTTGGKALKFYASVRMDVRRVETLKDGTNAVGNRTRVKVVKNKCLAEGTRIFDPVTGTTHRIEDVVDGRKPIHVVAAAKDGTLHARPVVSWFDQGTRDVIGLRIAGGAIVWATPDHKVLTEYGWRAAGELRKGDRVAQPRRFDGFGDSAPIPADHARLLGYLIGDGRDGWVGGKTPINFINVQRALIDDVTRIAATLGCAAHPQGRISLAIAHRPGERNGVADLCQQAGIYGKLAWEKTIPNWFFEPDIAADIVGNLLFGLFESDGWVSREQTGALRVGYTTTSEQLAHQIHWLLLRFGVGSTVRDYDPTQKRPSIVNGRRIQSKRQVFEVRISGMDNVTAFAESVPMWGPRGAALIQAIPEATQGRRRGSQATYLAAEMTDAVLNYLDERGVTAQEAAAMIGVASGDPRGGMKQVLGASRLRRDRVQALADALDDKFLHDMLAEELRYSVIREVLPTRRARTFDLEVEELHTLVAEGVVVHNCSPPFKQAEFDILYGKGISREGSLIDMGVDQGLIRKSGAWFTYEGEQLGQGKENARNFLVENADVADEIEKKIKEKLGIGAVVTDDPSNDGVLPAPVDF
FBA Mtb inh = Mtb fructose-bisphosphate aldolase inhibition; 360,000 tested, 2.3% active; purified M. tuberculosis FBA, fluorescence read-out; inhibition, % at 1 µM; P9WQA3;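 note: 0% = vehicle and 100% = reference inhibitor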
Mtb FBA inh conf = Mtb FBA inhibition, confirmed; purified M. tuberculosis FBA, fluorescence read-out; inhibition, % at 1 µM; shares compounds with FBA Mtb inh; 5,600 tested, 78% active;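 note: 0% = vehicle wells and 100% = reference inhibitor wells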
GDH-TPI counter-2 = GDH-TPI inhibition counter-screen for FBA inhibitors; inhibition, % at 1 µM; AID 652141; shares compounds with FBA Mtb inh; 5,600 tested, 81% active; GDH-TPI coupled enzyme counterscreen, fluorescence; in the data active = inhibition above about 10%
GDH-TPI DR = GDH-TPI dose response counter-screen for Mtb FBA; shares compounds with FBA Mtb inh; GDH-TPI coupled enzyme assay, fluorescence, artifact counterscreen; IC50, µM; 170 tested, 79% active; AID 652145; call rule not given here
The depositor's hits bear a star; u = inconclusive; x = no result given; + = active, no number. A selection: hits, their analogues and other compounds. The true share with any hit is near 4%. Cut-off read from the data, not from the text of the source, unless noted: active = inhibition above about 27%; inactive = the rest.

SMILES	UGM FP inh	Rv3671c inh	GDH-TPI counter-1	Mtb bLac sens	RecA intein inh	FBA Mtb inh	Mtb FBA inh conf	GDH-TPI counter-2	others
Cc1ccc(-c2nc3cc(NS(=O)(=O)c4ccc(C)cc4)ccc3o2)cc1	-0.2	-92.3	14.3	87.5	-3.6	32.7*	45.1*	28.3*
COC(CNc1ncnc2sc(-c3ccccc3)cc12)OC	0.5	-6.7	10.7	21.4	-1.1	25.1	x	x
Cc1cccc(OCC(=O)Nc2ncn[nH]2)c1C	0.0	1.9	2.6	5.0	-0.7	2.2	x	x
Cc1ccc(-c2csc3nc4cc(C(N)=O)ccc4c(=O)n23)cc1	3.9	-9.7	14.7	-8.4	-15.0	28.9*	1.5	-2.4
COCCNc1nc(Oc2ccccc2)c2sccc2n1	x	x	8.8	x	x	8.2	x	x
Cc1ccc(CNC(=O)Cn2cnc3c(OCc4ccccc4)ncnc32)o1	0.2	1.6	-1.8	-1.7	x	-0.4	x	x
CCOc1ccc2[nH]c3c(NCC(C)C)ncnc3c2c1	0.0	-0.4	1.1	10.5	3.6	76.8*	125.8*	110.0*
CC(C)n1ncc2c(C(=O)Nc3ccccc3SCC(N)=O)cc(C3CC3)nc21	x	x	8.9	x	x	-2.3	x	x
C/C(=N\O)c1ccc2c3ccccc3n(C)c2c1	-0.4	-6.0	5.3	32.6	0.8	43.8*	+	168.9*
O=C(NNC1CC(=O)N(c2ccc3c(c2)OCCO3)C1=O)c1ccc(Cl)cc1 (configuration not stated)	-3.1	-5.0	-2.8	-2.0	1.1	-3.5	x	x
Cc1cc(/C=N/NC(=O)Cn2c3ccccc3c(=O)c3ccccc32)c(C)n1-c1ccccc1	-2.2	-18.6	8.6	-0.6	-77.0	66.1*	+	+
CC(Oc1ccc2c3c(c(=O)oc2c1)CCCC3)C(=O)NCC1CCC(C(=O)O)CC1 (configuration not stated)	0.8	-8.7	10.0	-5.4	-2.1	73.0*	63.0*	56.6*
CC(=O)Nc1cccc(OCCCNC(=O)c2ccc(C(C)(C)C)cc2)c1	3.1	1.1	-9.0	-6.6	1.8	-0.6	x	x
CC(C)CCN1CCNC(=O)C1CC(=O)NCCCN1CCOCC1 (configuration not stated)	-1.1	4.4	4.3	2.5	1.8	-2.2	x	x
Cc1c(NS(=O)(=O)c2cc(C(=O)NCC3CCCO3)cc(Cl)c2Cl)c(=O)n(-c2ccccc2)n1C (configuration not stated)	0.1	6.8	-1.0	-3.3	-2.3	-0.4	x	x
O=C(COc1ccc2c3c(c(=O)oc2c1)CCCC3)NCCCN1CCCC1=O	-2.1	0.3	13.7	0.5	-2.0	62.4*	92.5*	78.7*
CCOC(=O)C1CCN(C(=O)CN2C(=O)NC3(CCCCC3)C2=O)CC1	-0.7	-3.1	-4.6	-3.1	x	-1.5	x	x
COc1ccccc1Cc1c(-c2ccc(OC)c(OC)c2)nc2ccc(C)cn12	x	x	x	x	x	45.5*	118.9*	93.8*
COc1ccc(S(=O)(=O)N(C)C[C@H]2Oc3c(NC(=O)C4CC4)cccc3C(=O)N([C@H](C)CO)C[C@@H]2C)cc1	-0.8	2.9	-4.8	10.3	x	-3.2	x	x
N#Cc1nc(-c2ccc(Cl)cc2)oc1NCCc1ccccn1	1.4	-8.5	30.6*	-4.3	1.9	28.1*	87.8*	82.1*
C=CCN1N=C(/C=C/c2ccc(C)cc2)CCC1=O	-1.8	9.8	21.1	1.9	2.0	5.0	x	x
Cn1c(=O)c2cc(NC(=O)NCCc3cccs3)ccc2n1C/C=C/c1ccccc1	x	x	18.1	x	x	65.3*	1.2	-3.5
S=c1[nH]c(-c2ccccc2)cn1/N=C/c1cccc2ccccc12	-4.1	19.9	3.2	88.4	6.0	32.8*	15.1	-2.8	GDH-TPI DR=>10
CCN(CC)CCN(Cc1cc2cc3c(cc2[nH]c1=O)OCO3)C(=S)NC	0.0	-2.9	23.4	1.3	x	101.5*	64.2*	54.9*
Cc1cc(C)c2nc(-c3ccccn3)cc(C(=O)NCc3ccc(S(N)(=O)=O)cc3)c2c1	0.4	-8.1	6.3	-6.4	x	49.5*	8.3	0.4
SMILES	UGM FP inh	Rv3671c inh	GDH-TPI counter-1	Mtb bLac sens	RecA intein inh	FBA Mtb inh	Mtb FBA inh conf	GDH-TPI counter-2	others
O=C(CNC(=O)c1ccco1)N/N=C/c1ccc(O)cc1O	0.0	-8.6	16.0	0.6	-6.1	1.7	x	x
Clc1ccc(/C=C/c2nc3ccccc3[nH]2)c(Cl)c1	0.0	-45.0	16.0	16.3	7.0	62.9*	59.6*	43.6*
CCn1c(SCC(=O)Nc2ccc(OC)c(OC)c2)nnc1-c1cnccn1	1.0	-5.0	6.0	0.8	0.8	1.2	x	x
CC(Oc1ccc(Cl)cc1)c1ccc(C#N)c(=O)[nH]1 (configuration not stated)	2.2	5.1	22.1	-0.1	-0.8	33.5*	122.9*	97.0*
O=C(NCCN1CCOCC1)c1cc(-c2ccc(Cl)s2)nc2ccccc12	-1.2	-6.4	21.1	-0.4	-3.2	92.6*	148.4*	116.0*
CCOC(=O)NN1C(=O)c2ccccc2NC1c1cccs1 (configuration not stated)	-0.7	6.3	15.0	4.7	-2.6	31.3*	82.3*	70.3*
Cc1ccccc1NC(=O)c1c([N+](=O)[O-])c(C(C)(C)C)nn1C	x	1.2	-5.7	-4.1	-5.4	-4.0	x	x
Cc1c(C)c2ccc(OCC(=O)NCCN3CCOCC3)cc2oc1=O	-0.6	-2.2	6.1	2.0	0.4	97.5*	-6.2	-2.7
Cc1ccc(CNC(=O)c2cc3c(-c4ccc(Cl)cc4)nn(C)c3s2)o1	3.5	-185.5	6.2	8.3	8.5	13.8	x	x
CC(C)c1nc(-c2ccccc2)c(-c2ccccc2)[nH]1	-2.4	11.6	6.0	-2.1	2.7	7.0	x	x
CC1=C(C(=O)NC2CCCc3c2cnn3-c2cc(F)cc(F)c2)OCCO1 (configuration not stated)	2.2	-3.9	1.3	-1.6	0.8	1.7	x	x
Cc1ccc(Nc2nnc(-c3ccccc3N)o2)cc1C	4.0	5.4	7.3	-2.2	-6.3	49.0*	11.1	2.6	GDH-TPI DR=3.15*
Cc1cc(C)nc(SCc2nc3ncccn3c2Br)n1	-1.7	1.8	10.2	-5.9	5.5	66.3*	31.0*	9.6	GDH-TPI DR=2.71*
Cc1ccc(-c2onc3ccc(C(=O)/C=C/N(C)C)cc23)cc1	1.1	-18.3	24.5	2.5	-0.1	1.4	x	x
O=c1[nH]c2cc3c(cc2cc1CN(CCc1ccccc1)Cc1nnnn1CC1CCCO1)OCO3 (configuration not stated)	-1.0	2.8	26.2	10.2	x	30.0*	11.6	16.6*
COc1ccccc1-c1nc(C(N)=O)c2[nH]c(=O)n(-c3cccc(C)c3)c2n1	-4.2	4.8	29.1	45.7	0.5	48.4*	+	194.8*

Source: PubChem
